Assay results from PubChem BioAssay (NCATS).
Several values for one entry are separate records, joined by “and”; a condition that tells them apart may be missing. Equal values may be shown once. Inconclusive results are not listed. Activity calls are given as the source filed them. Unless noted, calls follow the shape of the dose curve; as a rule, active = well fitted curve in the direction sought with a large enough effect; inconclusive = small, poorly fitted or top-dose-only effect, or another doubt; inactive = no such curve, though single readings can be large; an effect the other way counts as inactive or inconclusive. Where a SMILES comes first, the peptide text is derived from it. [ ]: non-standard residue; d: D form. pGlu = O=C1CC[C@@H](C(=O)O)N1; Thz = O=C(O)[C@@H]1CSCN1

What was measured:
Tov-21-G = experiment: Primary qHTS to identify gynecologic anti-cancer compounds using libraries of approved drugs and bioactive compounds (AID 1345084); settings: Gynecologic cancer cell panel viability, ATPlite luminescence, 48 h; series mostly up to 57.5 µM; also: % is scaled to controls: 0 for no effect and ±100 for the full control effect; nearly all actives have a fitted effect of over 55% in size
Outline: (§1)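 Measured: luminescence after ATPlite addition (15 min, RT). Exposure: 48 h, 37 C, 5% CO2.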

Tov112D = experiment: as above; settings: Gynecologic cancer cell panel viability, ATPlite luminescence, 48 h; series mostly up to 57.5 µM
Outline: as §1

[1] = Drug repurposing screens with cells derived from glioblastoma tumor samples (AID 1345199); settings: GBM patient neurospheres viability, ATP luminescence, 48 h; also: nearly all actives have a fitted effect of over 40% in size; also: potency is read from the fitted curve at half-maximal effect; as to activity, negative = cell killing: % is scaled to controls: 0 for no effect and ±100 for the full control effect
Outline: (§2)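 Four patient lines of CD133+ GBM neurospheres were screened at several concentrations; hits were retested in those lines plus three slower-growing GBM lines, using 48-hour treatment and ATP-based viability.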

astro = experiment: as above; settings: viability, ATP luminescence, 48 h; series mostly up to 45.9 µM
Outline: as §2

[2] = target: Nuclear receptor subfamily 1 group I member 2 (Rattus norvegicus) (UniProt Q9R1A7); experiment: qHTS assay for small molecule activators of the rat pregnane X receptor (rPXR) signaling pathway (AID 651751; call rule not given here; also: 0% is about no effect); settings: rPXR reporter cells, luciferase (One-Glo), 24 h
[3] = qHTS assay for small molecule activators of the human pregnane X receptor (PXR) signaling pathway (AID 720659; call rule not given here; also: 0% is about no effect)
[4] = qHTS assay to identify inhibitors of the type 1 interferon - major histocompatibility complex class I in skeletal muscle: Counter screen cell viability and HiBit confirmation (AID 1347412); settings: iHSKM muscle cells + IFN-b, HiBiT or CellTiter-Glo, 24 h, at 45.9 µM (top of the series); also: % is scaled to controls: 0 for no effect and ±100 for the full control effect; nearly all actives have a fitted effect of over 60% in size
Outline: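 Human myoblast knock-in line, 4.0 ng/ml IFN-beta stimulation, 24 h compound treatment. Endpoints: HiBiT lytic luminescence (HLA-B level) and CellTiter Glo (ATP). Dosing 12 concentrations, 3-fold steps, 46 uM highest final.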

[5] = at 45.9 µM (top of the series), tumour line B
[6] = at 45.9 µM (top of the series), tumour line D
[7] = at 46 µM (top of the series), tumour line A
[8] = at 46.1 µM (top of the series), tumour line C
[9] = at 20 µM (top of the series), tumour line C
[10] = at 21.2 µM (top of the series), tumour line B
[11] = at 21.2 µM (top of the series), tumour line D
[12] = at 21.3 µM (top of the series), tumour line A

Chain of Nuclear receptor subfamily 1 group I member 2 (Rattus norvegicus) (Q9R1A7 whole entry, looked up): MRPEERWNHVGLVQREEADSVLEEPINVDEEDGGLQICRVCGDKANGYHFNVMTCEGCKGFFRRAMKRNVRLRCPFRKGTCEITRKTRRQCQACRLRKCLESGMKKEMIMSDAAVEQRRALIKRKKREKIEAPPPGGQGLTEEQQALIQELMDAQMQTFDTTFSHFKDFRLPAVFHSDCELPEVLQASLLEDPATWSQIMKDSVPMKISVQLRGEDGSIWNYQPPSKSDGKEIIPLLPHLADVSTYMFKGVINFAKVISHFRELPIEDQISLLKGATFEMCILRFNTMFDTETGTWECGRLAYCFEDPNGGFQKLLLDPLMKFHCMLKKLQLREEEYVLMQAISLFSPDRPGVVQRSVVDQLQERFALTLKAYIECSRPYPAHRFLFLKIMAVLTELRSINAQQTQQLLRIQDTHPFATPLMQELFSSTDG

CC(=O)c1ccc(OCC(=O)N2CCCCC2)cc1
inactive: Potency (Tov-21-G) | Potency (Tov112D) | activity, negative = cell killing [1, 5] -9.55% | activity, negative = cell killing [1, 6] -17.5% | activity, negative = cell killing [1, 7] -29.4% | activity, negative = cell killing [1, 8] -5.72% | Potency (astro)

N=C(N)N
inactive: Potency (Tov-21-G) | Potency (Tov112D) | activity, negative = cell killing [1, 5] -7.3% | activity, negative = cell killing [1, 6] -23.5% | activity, negative = cell killing [1, 7] -16.6% | activity, negative = cell killing [1, 8] -13.1%

CCC1C(=O)OCC1Cc1cncn1C (centres undefined)
inactive: Potency (Tov-21-G) | Potency (Tov112D) | activity, negative = cell killing [1, 5] -2.95% | activity, negative = cell killing [1, 6] -8.25% | activity, negative = cell killing [1, 7] -25.3% | activity, negative = cell killing [1, 8] -11.8% | Potency (astro)

O=C(O)Cc1ccc(-c2ccccc2)cc1
inactive: Potency (Tov-21-G) | Potency (Tov112D) | activity, negative = cell killing [1, 9] 2.3% | activity, negative = cell killing [1, 10] -5.31% | activity, negative = cell killing [1, 11] -13.6% | activity, negative = cell killing [1, 12] -23.3% | Potency (astro)

CC(C(=O)O)c1ccc(C(=O)c2cccs2)cc1 (centres undefined)
inactive: Potency (Tov-21-G) | Potency (Tov112D) | activity, negative = cell killing [1, 9] 9.23% | activity, negative = cell killing [1, 10] -14.5% | activity, negative = cell killing [1, 11] -0.88% | activity, negative = cell killing [1, 12] -13%

CC(C)OC(=O)c1cc(C(=O)OC(C)C)cc([N+](=O)[O-])c1
inactive: Potency (Tov-21-G) | Potency (Tov112D) | activity, negative = cell killing ([1]; at 91.6 µM (top of the series), tumour line A) -39.8% | activity, negative = cell killing ([1]; at 91.6 µM (top of the series), tumour line B) -8.41% | activity, negative = cell killing ([1]; at 91.6 µM (top of the series), tumour line D) -19.6% | activity, negative = cell killing ([1]; at 99.2 µM (top of the series), tumour line C) 10.5% | Potency (astro) | max response [2] 14.5% | outcome [3]

CC(C(=O)O)c1ccc2c(c1)[nH]c1ccc(Cl)cc12 (centres undefined)
inactive: Potency (Tov-21-G) | Potency (Tov112D) | activity, negative = cell killing [1, 5] -6.45% | activity, negative = cell killing [1, 6] -15.7% | activity, negative = cell killing [1, 7] -16.3% | activity, negative = cell killing [1, 8] -19.6% | Potency (astro)

CC1(C)[C@@H](O[C@H]2O[C@H](C(=O)O)[C@@H](O)[C@H](O)[C@H]2O[C@@H]2O[C@H](C(=O)O)[C@@H](O)[C@H](O)[C@H]2O)CC[C@]2(C)[C@H]3C(=O)C=C4[C@@H]5C[C@@](C)(C(=O)O)CC[C@]5(C)CC[C@@]4(C)[C@]3(C)CC[C@@H]12
inactive: Potency (Tov-21-G) | Potency (Tov112D) | activity, negative = cell killing [1, 5] -9.84% | activity, negative = cell killing [1, 6] 5.57% | activity, negative = cell killing [1, 7] -2.05% | activity, negative = cell killing [1, 8] 21.2% | Potency (astro)

O=C1CC[C@@H](C(=O)N2CSC[C@H]2C(=O)O)N1 ([pGlu]-[Thz]-OH)
inactive: Potency (Tov-21-G) | Potency (Tov112D) | activity, negative = cell killing [1, 5] -16.5% | activity, negative = cell killing [1, 6] -0.509% | activity, negative = cell killing [1, 7] -28.4% | activity, negative = cell killing [1, 8] -18.5% | Potency (astro)

CC1(C)S[C@@H]2[C@H](NC(=O)[C@H](NC(=O)N3CCN(S(C)(=O)=O)C3=O)c3ccccc3)C(=O)N2[C@H]1C(=O)O
inactive: Potency (Tov-21-G) | Potency (Tov112D) | activity, negative = cell killing [1, 5] -6.53% | activity, negative = cell killing [1, 6] -7.16% | activity, negative = cell killing [1, 7] -8.92% | activity, negative = cell killing [1, 8] -22.9% | Potency (astro)

C[C@H](O)[C@H](O)[C@H]1CNc2nc(N)[nH]c(=O)c2N1
inactive: Potency (Tov-21-G) | Potency (Tov112D) | activity, negative = cell killing [1, 5] -2.46% | activity, negative = cell killing [1, 6] 16.1% | activity, negative = cell killing [1, 7] -18.9% | activity, negative = cell killing [1, 8] 11.1% | Potency (astro)

Cc1ccc(C(=O)c2ccc(CC(=O)O)n2C)cc1
inactive: Potency (Tov-21-G) | Potency (Tov112D) | activity, negative = cell killing [1, 9] -5.11% | activity, negative = cell killing [1, 10] -9.02% | activity, negative = cell killing [1, 11] -3.08% | activity, negative = cell killing [1, 12] -10.3% | Potency (astro)

COc1cc(NC(C)CCCN)c2ncccc2c1 (centres undefined)
active: Potency ([1]; tumour line A) 10 µM
inactive: Potency (Tov-21-G) | Potency (Tov112D) | activity, negative = cell killing [1, 9] 6.33% | Potency (astro)

COc1cc2c3cc1Oc1cc(ccc1O)C[C@@H]1c4c(cc(OC)c(O)c4Oc4ccc(cc4)C[C@@H]3N(C)CC2)CC[N+]1(C)C
inactive: Potency (Tov-21-G) | Potency (Tov112D) | activity, negative = cell killing [1, 5] 1% | activity, negative = cell killing [1, 6] -8.25% | activity, negative = cell killing [1, 8] 7.69% | Potency (astro)

COC(=O)C1=C(C)NC(C)=C(C(=O)OC)C1c1cccc(NC(=O)NCCCN2CCC(c3cccc(OC)c3)CC2)c1
inactive: Potency (Tov-21-G) | activity change, negative = inhibition ([4]; HiBiT) -3.18% | activity change, negative = inhibition ([4]; Viability) -19.5%

O=C(O)c1cc(O)c(O)c(O)c1
inactive: Potency (Tov-21-G) | Potency (Tov112D) | activity, negative = cell killing [1, 5] -10.4% | activity, negative = cell killing [1, 6] -20.6% | activity, negative = cell killing [1, 8] 20.7% | Potency (astro) | max response [2] -9.5% | outcome [3]

Nc1ccc(O)c([N+](=O)[O-])c1
inactive: Potency (Tov-21-G) | Potency (Tov112D) | max response [2] -2.38% and -0.765% | outcome [3]

S=c1[nH]c2ccccc2s1
inactive: Potency (Tov-21-G) | Potency (Tov112D) | activity, negative = cell killing [1, 5] -16.2% | activity, negative = cell killing [1, 8] -8.66% | max response [2] 4.63% and 1.9% | outcome [3]
active: Potency ([1]; tumour line A) 39.8 µM

O=C(/C=C/c1ccccc1)NCCO
inactive: Potency (Tov-21-G) | Potency (Tov112D) | activity, negative = cell killing [1, 5] -16.2% | activity, negative = cell killing [1, 6] -5.87% | activity, negative = cell killing [1, 8] -18.2% | Potency (astro)

c1ccc2sc(SN3CCOCC3)nc2c1
inactive: Potency (Tov-21-G) | Potency (Tov112D) | activity, negative = cell killing [1, 5] -16.5% | activity, negative = cell killing [1, 6] -19.8% | activity, negative = cell killing [1, 8] -23.9% | Potency (astro)
